An excerpt weighted towards active compounds, which were near 12% of everything screened.
JMJD2A Tudor = blocks the human JMJD2A Tudor domain | O75164 | AlphaScreen JMJD2A-Tudor / H3K4me3 peptide binding | Potency, µM (doses to about 114 µM), inactives show at the top dose activity change, negative = inhibition, usual class: inhibitors | 4.4% of 390,000 active | AID 504339; also: potency is read from the fitted curve at half-maximal effect; % is scaled to controls: 0 for no effect and ±100 for the full control effect; nearly all actives have a fitted effect of over 50% in size
PLK1 PBD block = blocks phosphopeptide binding to human PLK1 polo-box domain; 2.8% of 360,000 active; AID 720504; Plk1 PBD binding of FITC phosphopeptide, fluorescence polarization; Potency, µM, inactives show max response, negative = inhibition, usual class: inhibitors; also: potency is read from the fitted curve at half-maximal effect; series mostly up to about 57 µM; % is scaled to controls: 0 for no effect and ±100 for the full control effect; nearly all actives have a fitted effect of over 65% in size
BAZ2B block = inhibitors of human BAZ2B bromodomain; Q9UIF8; AlphaScreen BAZ2B-H3K14Ac peptide displacement; Potency, µM (doses to about 114 µM), for the others: at the top dose activity change, negative = inhibition, hits mostly inhibitors; 4.4% of 360,000 active; AID 504333; also: potency is read from the fitted curve at half-maximal effect; % is scaled to controls: 0 for no effect and ±100 for the full control effect; nearly all actives have a fitted effect of over 60% in size
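In this displacement format the biotinylated H3(5-23) peptide acetylated at Lys14 serves as ligand at 50 nM, with BAZ2B at 50 nM in PBS pH 7.4 containing 0.01% Tween-20. Donor and acceptor beads are 10 ug/mL final.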
HP1b binding inh = blocks HP1-beta chromodomain binding to methylated histone tails | AlphaScreen HP1-beta / biotin-H3K9me3 peptide binding | Potency, µM (doses to about 114 µM), for inactives: at the highest dose activity change, negative = inhibition, hits mostly inhibitors | 0.56% of 390,000 active; also: potency is read from the fitted curve at half-maximal effect; nearly all actives have a fitted effect of over 70% in size
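HP1-beta protein (50 nM final) preincubated 30 min at room temperature with biotinylated H3(1-18)K9me3 peptide (50 nM) in PBS pH 7.4, 0.01% Tween-20, then compound added for 30 min. AlphaScreen streptavidin donor/nickel chelate acceptor beads (10 ug/mL final), 30 min dark, luminescence read.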
PI5P4Ka inh = inhibitors of human PI5P4K alpha; max response, %; 1.2% of 330,000 active; P48426; PI5P4Kalpha enzyme, ADP-Glo luminescence, 60 min; hits give low values; active = max response of -50% or lower; inconclusive = between -30% and -50%; inactive = -30% or higher; also: value at the top dose of about 77 µM; % is scaled to controls: 0 for no effect and ±100 for the full control effect
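Enzyme plus substrate dispensed, test compounds pinned in, then ATP (5 microM final) added. After 60 min at RT, ADP-Glo reagent 1 for 45 min and reagent 2 for 30 min preceded luminescence imaging.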
G9a inh = G9a (human) methyltransferase inhibition; Q96KQ7; Potency, µM (top dose mostly 102 µM), without a hit: at the highest dose activity, negative = inhibition, hits mostly inhibitors; G9a H3K9 monomethylation, AlphaScreen, 2 h; 8.8% of 350,000 active; also: potency is read from the fitted curve at half-maximal effect; % is scaled to controls: 0 for no effect and ±100 for the full control effect; nearly all actives have a fitted effect of over 75% in size
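Using a bead-based AlphaScreen, monomethylated H3K9 product from 2 h room-temperature reactions (G9a 20 nM, peptide 500 nM, SAM 20 uM) was detected with 0.5 ug/mL rabbit anti-H3K9me1 antibody.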
* marks the source's active call; other numbers are inactive results; u = inconclusive; x = not tested or not shown; ! = not active in a repeat; [ ] = remark or other dose. Unless noted, calls follow the shape of the dose curve; as a rule, active = well fitted curve in the direction sought with a large enough effect; inconclusive = small, poorly fitted or top-dose-only effect, or another doubt; inactive = no such curve, though single readings can be large; an effect the other way counts as inactive or inconclusive.

SMILES | JMJD2A Tudor | PLK1 PBD block | BAZ2B block | HP1b binding inh | PI5P4Ka inh | G9a inh
N#CCC(=O)N/N=C/c1coc2ccccc2c1=O | -4.7% | -9.7% | 0.3% | 24.1% | -86.1* | x
N#C/C(=C\c1ccc(OCc2ccc(Br)cc2)cc1)C(=O)Nc1cccc(C(=O)O)c1 | 39.8µM* | 21.2µM* | 56.2µM* | -2.5% | -15.4 | u
CCOc1ccccc1NC(=O)c1c(NC(=O)c2ccncc2)sc2c1CCC(C(C)(C)C)C2 (stereo not drawn) | 5.2% | x | -14.1% | 50.2% | x | -40.9%[59 µM]
COc1ccc(N2CCN(C(=O)NC34CC5CC(CC(C5)C3)C4)CC2)cc1 | u | -0.2% | u | -19.4% | -8.0 | u
CCOC(=O)C1(C)CCCN(C(=O)c2ccccc2F)C1 (stereo not drawn) | x | -6.3% | x | x | 4.5 | x
COc1ccc(CN(C)C(=O)C2CCN(C(=O)Nc3ccccc3)CC2)cc1 | -15.2% | -5.8% | 10.2% | 10.7% | -0.4 | 11.9%
CCN(CC)CCNC(=O)c1ccc(Cl)c(S(=O)(=O)Nc2ccccc2OC)c1 | -12.6%[57.1 µM] | 23.8µM* | -6.3% | 1.5% | -9.8 | x
O=C(Cc1cccs1)OCC(=O)c1ccco1 | 79.4µM* | u | u | u | u | 50.1µM*
CC(=O)Nc1ccc(NC(=O)CSC2=NS(=O)(=O)c3cc(Cl)ccc3N2)cc1 | -13.8% | -13.4% | -30.2% | 6.1% | -10.8 | 10µM*
CCCN(CC(=O)Nc1ccccc1OC)C(=O)c1ccncc1 | -9.3% | -17.2% | 1.2% | -4.2% | -3.7 | 23.8%
COc1ccc2nc(/C=N/NC(=O)CCNC(=O)OC(C)(C)C)ccc2c1 | -24.0% | 4.1% | -14.8% | 12.6% | 0.0 | 31.6µM*
COc1ccc(NC(=O)Cc2ccccc2F)cc1S(=O)(=O)N1CCCCC1 | 1.0% | -0.1% | 0.5% | 43.0% | 0.8 | 0.316µM*
COc1cccc(Cn2c(=O)c(C)nc3cnc(Nc4ccccc4)nc32)c1 | x | x | x | x | x | -0.5%[0.501 µM]
CCn1c(CSc2nc3ccccc3s2)nnc1SCC(=O)c1ccc(Cl)cc1 | u | 2.99µM* | 6.1% | 7.6% | -50.7* | u
CCOc1ccc(S(=O)(=O)NCC(c2ccc(N(C)C)cc2)N2CCc3ccccc32)cc1 (stereo not drawn) | 12.6µM* | x | 6.31µM* | u | x | u
CC(OC(=O)c1ccc2ncsc2c1)C(=O)Nc1cccc(Cl)c1 (stereo not drawn) | -26.1% | -15.6% | -0.9% | 5.1% | 2.6 | 27.2%[12.7 µM]
O=C1C(Cl)=C(NCc2ccco2)C(=O)c2ccccc21 | u | -11.0% | x | 50.1µM* | 4.2 | x
CC1Cc2nc(SCC(=O)NCC3CCCO3)n(C)c(=O)c2S1 (stereo not drawn) | -16.6% | -9.1% | -11.2% | 19.8% | 0.4 | x
[O-]c1n[n+](-c2ccc(Cl)cc2Cl)cc2ccccc12 | -17.6% | -9.6% | -16.5% | -4.4% | 2.8 | u
Cc1cc(NC(=O)CN2CCCC(C)C2)no1 (stereo not drawn) | 2.82µM* | -4.1% | 0.8% | 50.1µM* | -3.2 | x
CCNc1ccc(N=Nc2c(C)n(C)n(-c3ccccc3)c2=O)cc1 | -26.8% | -4.9% | 31.6µM* | 5.8% | 1.3 | u
O=C(O)C(c1ccccc1)N1C(=O)/C(=C/c2cccs2)SC1=S (stereo not drawn) | 3.98µM* | u | -9.7% | -20.0% | -12.0 | x
COc1cc(/C=N/O)cc(Br)c1OC | -18.8%[57.1 µM] | -21.4% | 3.5% | 67.3% | 5.1 | 11.0%[59 µM]
Cc1ccc(OCC(=O)N/N=C/c2cccn2C)cc1C | u | -4.5% | -32.6% | 2.1% | 7.6 | -13.1%
CCOC(=O)C1=C(C)OC(N)=C(C#N)C1c1cc(SCC)oc1C (stereo not drawn) | -18.5% | -15.1% | u | 21.3% | -0.7 | 44.7µM*
SMILES | JMJD2A Tudor | PLK1 PBD block | BAZ2B block | HP1b binding inh | PI5P4Ka inh | G9a inh
COC(=O)c1cc2oc(C)cc2n1Cc1c(C)cc(C)cc1C | -24.4% | x | u | 20.4% | x | 3.98µM*
COc1cc(O)c(C(CC(=O)N2CCCCC2)c2ccc(N(C)C)cc2)c(OC)c1 (stereo not drawn) | 50.1µM* | 0.1% | u | -38.0% | 8.8 | u
COc1ccc(S(=O)(=O)Nc2cc(C(=O)NCCC(C)C)ccc2N2CCOCC2)cc1 | -11.7% | -1.4% | -30.0% | 39.4% | x | 50.1µM*
C#CCOCCOCCOCCNc1nc(N2CCN(C(=O)CCCCCCCCCCNC(=O)[C@H]([C@@H](C)CC)n3cc(CCCCN=C(N)N)nn3)CC2)nc(N2CCN(C(=O)CCCCCCCCCCNC(=O)[C@@H]([C@H](C)O)n3cc(C)nn3)CC2)n1 | 56.2µM* | 0.4% | u | u | -84.0* | 11.8%[2.33 µM]
O=C(N/C(=C\c1ccc(-c2ccccc2)o1)C(=O)N1CCOCC1)c1ccccc1 | 56.2µM* | 26.7µM* | -32.3% | -24.1% | -20.0 | 50.1µM*
COc1ccc(NC(=O)c2ccc(CN3CCN(c4ccccc4)CC3)cc2)cc1 | 1.2% | 2.2% | 10.4% | 16.5% | 3.4 | u
[O-]c1n[n+](-c2ccc(Cl)cc2)cc2ccccc12 | 14.1µM* | 3.36µM* | -10.0% | 3.6% | -16.4 | 35.5µM*
Cc1oc(-c2ccc(Cl)cc2)cc1-c1nn2c(-c3ccco3)nnc2s1 | x | x | 35.5µM* | x | x | u
O=C(Nc1cccc(-c2csc(Nc3ccccc3)n2)c1)c1cc([N+](=O)[O-])cc(C(F)(F)F)c1 | -35.2% | -12.4% | -11.6% | 15.7% | 3.1 | 50.1µM*
O=C(NCCCn1ccnc1)Nc1ccc(Cl)cc1 | -21.8% | -6.4% | -35.3% | 2.0% | x | 0.6%
Cc1ccc(CNC(=O)c2ccc(CSCc3ccc(C)cc3)o2)cc1 | 31.6µM* | x | 29.1% | 33.5% | x | 9.9%[59 µM]
COc1cc(O)c(C=NN2C(=O)CSC2=S)c(OC)c1 | x | -24.0% | x | x | -75.5* | x
CCNC(=O)C1(C)CCN(C(=O)c2cccs2)C1 (stereo not drawn) | x | -2.3% | x | x | 0.9 | x
COc1cc(/C=C(\C#N)C(=O)Nc2cccc(C(=O)O)c2)ccc1OCc1ccc(F)cc1 | -28.9% | u | -28.9% | 25.8% | -26.7 | u
O=S(=O)(c1ccc(Cl)cc1Cl)n1ccnc1 | -8.2% | x | -24.6% | 15.6% | x | u
COc1cc2c(cc1OC)C1(Nc3c-2c(Cc2ccccc2)nn3-c2ccccc2)C(=O)Nc2ccccc21 (stereo not drawn) | u | -0.5% | 50.1µM* | -27.3% | -28.9 | 39.8µM*
Cc1cccc(NC(=O)CSc2nnc(CSc3nc(C)cc(C)n3)o2)c1 | -4.7%[57.1 µM] | -8.8% | 15.7% | 1.0% | 7.7 | 5.5%[59 µM]
Cc1ccc2nc(NNC(=O)c3ccc4c(c3)OCCO4)sc2c1 | u | -5.9% | u | 33.6% | 0.7 | 11.2µM*
CCC(C)c1ccc(NC(=S)Nc2ccc(OC)c(OC)c2)cc1 (stereo not drawn) | -34.7% | -8.0% | -35.4% | u | 10.7 | u
O=P1(NC2CCCCC2)OCC2(CO1)COP(=O)(NC1CCCCC1)OC2 (stereo not drawn) | -13.8% | -0.4% | x | 44.2% | 1.8 | x
O=C(Cn1c(=O)n(Cc2ccco2)c(=O)c2cccnc21)Nc1ccccc1F | -5.5% | x | 0.7% | 27.9% | x | 3.1%[59 µM]
CCCc1cc2c(-c3ccccc3)cc(=O)oc2cc1OCc1ccc(C(=O)O)o1 | -19.5%[11.4 µM] | 23.8µM* | u | u | -23.3 | 44.7µM*
